Compounds without any hit were thinned out: in the full panel of roughly 83,000, 20% have a hit.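 Single-dose data. Exposure time 48 hours. Values below 10 considered active.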 Values without a mark were called inactive. Calls of active or inactive are those of the source.

Test systems include DU-145 prostate; K-562 leukemia; MALME-3M melanoma; MDA-MB-231 breast; RXF 393 renal; SF-268 CNS; SF-295 CNS; SF-539 CNS; UACC-257 melanoma; M14 melanoma; HCT-15 colon; HT29 colon; SNB-75 CNS; U251 CNS; SK-MEL-5 melanoma; UACC-62 melanoma; LOX IMVI melanoma; SK-MEL-28 melanoma; SNB-19 CNS; PC-3 prostate.
Test in all cases: NCI-60 one-dose screen, 48 h (100 = growth as untreated, 0 = no growth, -100 = all killed)
Holding throughout (conditions): 10 µM unless noted

Turning to `Cc1[nH]c(-c2cc(N)ccc2Cl)c2c1C(=O)CCCC2`, the growth was 66.3% in the assay with DU-145 prostate; 23.2% in the assay with K-562 leukemia; 32.4% in the assay on MALME-3M melanoma; 22% with MDA-MB-231 breast; 19.6% in the assay on RXF 393 renal; 53.5% in the assay with SF-268 CNS. Moreover, the growth in the assay on SF-295 CNS is 31.8%; in the assay with SF-539 CNS, 25.3%; in the assay with UACC-257 melanoma, 18.6%; in the assay with M14 melanoma, 39.3%; with HCT-15 colon it was 17.7%; in the assay with HT29 colon it was 12.8%. Besides, the growth in the assay with SNB-75 CNS is 1.7% (active); with U251 CNS, 38.5%; in the assay on SK-MEL-5 melanoma, 1.73% (active); in the assay on UACC-62 melanoma it was 15.7%; in the assay with LOX IMVI melanoma, 3.58% (active); with SK-MEL-28 melanoma, 59.1%.

In the case of `CCOC(=O)c1c(C)oc2ncnc(N3CCN(C(=S)Nc4ccccc4)CC3)c12`, the growth with DU-145 prostate is 101%; in the assay on K-562 leukemia, 85%; in the assay on MALME-3M melanoma it was 99.9%; in the assay on MDA-MB-231 breast, 89.1%; in the assay on RXF 393 renal, 90.8%; in the assay on SF-268 CNS, 94.1%. Also, the growth in the assay with SF-295 CNS is 96%; in the assay with SF-539 CNS it was 91.8%; in the assay with UACC-257 melanoma, 98%; in the assay on M14 melanoma, 104%; with HCT-15 colon it was 90.6%; with HT29 colon, 102%. Moreover, the growth with SNB-75 CNS is 80.5%; in the assay on SNB-19 CNS it was 96.5%; in the assay on PC-3 prostate, 91.8%; in the assay on UACC-62 melanoma it was 87.2%; with LOX IMVI melanoma, 90.7%; in the assay with SK-MEL-28 melanoma, 107%.

`Brc1ccc(-c2csc(Nc3ccccn3)n2)cc1`: the growth in the assay with DU-145 prostate was 109%; with K-562 leukemia, 57.1%; with MALME-3M melanoma, 76.3%; in the assay on MDA-MB-231 breast it was 86.3%; in the assay with RXF 393 renal, 118%; in the assay with SF-268 CNS, 115%. Also, the growth in the assay on SF-295 CNS was 99.9%; with SF-539 CNS, 102%; in the assay with UACC-257 melanoma, 105%; in the assay on M14 melanoma it was 96.9%; in the assay with HCT-15 colon, 138%; in the assay with HT29 colon it was 97.8%. The growth with SNB-75 CNS was 93.4%; in the assay with SNB-19 CNS, 99.4%; with SK-MEL-5 melanoma, 75.5%; in the assay with UACC-62 melanoma, 75.5%; in the assay on LOX IMVI melanoma, 214%; in the assay with SK-MEL-28 melanoma, 149%.

On to `Nc1nc2ccc3[nH]ncc3c2c2c1CCCC2`, for which the growth in the assay with DU-145 prostate is 6.94% (active); in the assay on K-562 leukemia, 9.77% (active); in the assay on MALME-3M melanoma, 23%; with MDA-MB-231 breast, 4% (active); in the assay with RXF 393 renal, -51.1% (active); with SF-268 CNS, -9.66% (active). The growth was 17.1% in the assay on SF-295 CNS; -32.9% (active) in the assay with SF-539 CNS; 15.6% in the assay with UACC-257 melanoma; 1.67% (active) in the assay on M14 melanoma; 3.93% (active) in the assay with HCT-15 colon; 5.02% (active) with HT29 colon. In addition, the growth in the assay on SNB-75 CNS was -46.9% (active); in the assay on U251 CNS, 8.3% (active); with PC-3 prostate it was 3.35% (active); in the assay with UACC-62 melanoma, 10.9%; with LOX IMVI melanoma, -9.24% (active); in the assay on SK-MEL-28 melanoma it was 9.47% (active).

Consider `O=[N+]([O-])c1ccc(Nc2nc(NCCN3CCOCC3)ncc2[N+](=O)[O-])cc1`, for which the growth in the assay on DU-145 prostate is 92.5%; in the assay with K-562 leukemia, 103%; with MALME-3M melanoma it was 91%; with MDA-MB-231 breast, 95.8%; in the assay with RXF 393 renal, 63%; with SF-268 CNS, 93.8%. The growth in the assay with SF-295 CNS is 98.6%; with SF-539 CNS, 93.9%; in the assay with UACC-257 melanoma it was 109%; in the assay with M14 melanoma, 95%; with HCT-15 colon, 84.9%; with HT29 colon it was 91.8%. Moreover, the growth is 76.4% in the assay with SNB-75 CNS; 96% with SK-MEL-5 melanoma; 84.2% with UACC-62 melanoma; 96.8% in the assay on LOX IMVI melanoma; 98% in the assay on SK-MEL-28 melanoma.

As to `NS(=O)(=O)c1ccc(CN=C2NC(=O)S/C2=C\c2ccc(Br)cc2)cc1`, the growth in the assay on DU-145 prostate was 111%; in the assay with K-562 leukemia it was 102%; in the assay on MALME-3M melanoma it was 93.8%; with MDA-MB-231 breast it was 101%; in the assay on RXF 393 renal, 105%; in the assay on SF-268 CNS, 92.3%. The growth in the assay with SF-295 CNS is 102%; in the assay on SF-539 CNS it was 92.3%; in the assay with UACC-257 melanoma it was 102%; in the assay on M14 melanoma, 102%; in the assay on HCT-15 colon, 103%; in the assay with HT29 colon, 105%. Moreover, the growth in the assay with SNB-75 CNS was 89.1%; in the assay with U251 CNS, 97.9%; in the assay on SK-MEL-5 melanoma, 99.2%; in the assay on UACC-62 melanoma, 93.3%; with LOX IMVI melanoma, 100%; in the assay on SK-MEL-28 melanoma, 100%.

Turning to `CC[C@H]1OC(=O)[C@H](C)[C@@H](O[C@H]2C[C@@](C)(OC)[C@@H](O)[C@H](C)O2)[C@H](C)[C@@H](O[C@@H]2O[C@H](C)C[C@H](N(C)C)[C@H]2O)[C@](C)(O)C[C@H](C)CN(C)[C@H](C)[C@@H](O)[C@]1(C)O`, the growth with DU-145 prostate was 109%; in the assay on K-562 leukemia it was 108%; in the assay with MALME-3M melanoma, 92%; in the assay with MDA-MB-231 breast, 55.2%; with RXF 393 renal, 85.5%; in the assay with SF-268 CNS, 99.1%. Besides, the growth is 108% in the assay on SF-295 CNS; 102% in the assay with SF-539 CNS; 124% in the assay with UACC-257 melanoma; 96.4% in the assay with M14 melanoma; 97.1% with HCT-15 colon; 102% in the assay with HT29 colon. The growth was 80.8% in the assay with SNB-75 CNS; 94.8% in the assay on U251 CNS; 91% in the assay with PC-3 prostate; 98.3% in the assay with UACC-62 melanoma; 87% in the assay with LOX IMVI melanoma; 114% with SK-MEL-28 melanoma.

Regarding `CCOc1cc2ncc(C#N)c(Nc3ccc(OCc4cccc(F)c4)c(Cl)c3)c2cc1NC(=O)CC1CCSS1` (stereo unspecified), the growth was -24.9% (active) in the assay on DU-145 prostate; 10.5% in the assay on K-562 leukemia; 56.5% in the assay with MALME-3M melanoma; 14.5% with MDA-MB-231 breast; 50.2% in the assay on RXF 393 renal; -22.3% (active) in the assay on SF-268 CNS. The growth in the assay on SF-295 CNS is 91.3%; with SF-539 CNS, 49.9%; with UACC-257 melanoma it was 64.8%; in the assay with M14 melanoma it was -68.5% (active); with HCT-15 colon, 66.4%; in the assay on SNB-75 CNS, 102%. In addition, the growth in the assay with SNB-19 CNS was 81.5%; in the assay on U251 CNS, 55.9%; in the assay with PC-3 prostate, -42.7% (active); in the assay on UACC-62 melanoma, 71.6%; with LOX IMVI melanoma, -35.3% (active); in the assay with SK-MEL-28 melanoma, 34.9%.

With `O=C1NC(=O)C(c2ccc(Cl)cc2Cl)N1` (stereo unspecified), the growth with DU-145 prostate was 112%; in the assay on K-562 leukemia it was 102%; with MALME-3M melanoma, 106%; in the assay on MDA-MB-231 breast it was 101%; in the assay with RXF 393 renal, 117%; with SF-268 CNS it was 106%. Further, the growth is 110% in the assay on SF-295 CNS; 115% in the assay on SF-539 CNS; 112% with UACC-257 melanoma; 106% in the assay on M14 melanoma; 108% in the assay with HCT-15 colon; 92.7% with SNB-75 CNS. Moreover, the growth with SNB-19 CNS was 97.1%; in the assay with U251 CNS, 103%; in the assay with PC-3 prostate it was 104%; with UACC-62 melanoma, 97.7%; in the assay on LOX IMVI melanoma it was 104%; with SK-MEL-28 melanoma, 112%.
